Assay outcomes: PubChem BioAssay, Broad Institute
Rows were chosen to be rich in hits. Some 2.5% of all compounds tested hit in one or more screens of this group.
MLL AF4-AF9 inh – inhibitors of AF4 peptide binding to AF9, primary screen, biochemical, AlphaScreen, biotin-AF4 peptide, FLAG-AF9, single point; Protein AF-9 (Homo sapiens), P42568; inhibition, % at 10 µM; 350,000 tested, 0.47% active; AID 651704, 2012;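 active = every replicate reaching a set inhibition limit, whatever the replicate mean, cut at about 25% in these data; inconclusive = mean inhibition reaches that limit but some replicates miss it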;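 also: 0% = plate neutral control median and 100% = total signal loss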
Ecoli rRNA inh – reduced GFP signal of wild-type E. coli, primary screen, bacterial rRNA inhibitor project, GFP/RFP fluorescence, OD600, single point | E. coli WT GFP vs humanized-ribosome RFP mutants, 24 h; hits give low values; DMSO median 0, no signal -100 | GFP signal change (wild-type ribosome), % (concentration not given with the values) | AID 720706, 2013 | 350,000 tested, 1.6% active;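 active = significant combined selectivity score with lowered wild-type GFP, culture density cut under 30%, mutant RFP and density less affected; inactive = any of these conditions unmet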
RAD52 anneal inh – RAD52 DNA annealing inhibitors, primary screen, biochemical, FRET, single point, set 2; DNA repair protein RAD52 homolog (Homo sapiens), P43351; recombinant RAD52 DNA annealing, FRET fluorescence; inhibition, % at 18.7 µM; 360,000 tested, 0.46% active; AID 651710, 2012;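 active = every replicate showing at least 50% inhibition; inconclusive = mean inhibition at least 50% but not in every replicate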
Casp6 inh – human caspase-6 inhibitors, primary screen, biochemical, VEID-R110 fluorescence, single point, set 2; 350,000 tested, 0.53% active; purified caspase-6, Z-VEID-R110 cleavage fluorescence; P55212; AID 686996, 2013; inhibition, % at 12.5 µM;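 active = mean inhibition across replicates at least about 35%, with every replicate also reaching that limit, limit read from the data; inconclusive = only one of the two criteria met; inactive = neither criterion met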;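 also: 0% = median of neutral control wells and 100% = no fluorescence left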
Target sequence (P55212 24-179 limits assumed): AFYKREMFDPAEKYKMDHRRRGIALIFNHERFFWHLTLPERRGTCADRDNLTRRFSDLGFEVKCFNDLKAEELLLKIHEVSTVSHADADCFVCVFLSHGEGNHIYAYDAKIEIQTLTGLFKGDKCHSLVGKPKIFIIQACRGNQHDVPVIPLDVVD
Target sequence (P55212 194-293 limits assumed): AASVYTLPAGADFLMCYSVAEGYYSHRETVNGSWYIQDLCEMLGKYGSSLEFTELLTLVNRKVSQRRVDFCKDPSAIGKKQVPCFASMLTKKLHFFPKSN
NSD2 HMT inh – NSD2 histone methyltransferase inhibitors, primary screen, biochemical, AlphaScreen, single concentration, set 2. Histone-lysine N-methyltransferase NSD2 (Homo sapiens), O96028. NSD2 peptide methylation, 120 min. inhibition, % at 12.5 µM. 310,000 tested, 0.54% active; in the data active = inhibition above about 50%
* hit, by the source's call; i = inactive; ? = inconclusive; . = no result shown.

SMILES | MLL AF4-AF9 inh | Ecoli rRNA inh | RAD52 anneal inh | Casp6 inh | NSD2 HMT inh
O=c1cc(-c2ccccc2)oc2cc(O)c(O)c(O)c12 | -18.3 | . | -3.8 | 43.7* | .
CCN(CC)CCCOC(=O)c1ccc(OC)cc1O | -1.2 | 13.6 | -4.9 | 1.4 | 7.4
Clc1ccc(-c2csc(N/N=C\c3cccnc3)n2)cc1 | 2.8 | -20.8* | -16.7 | -0.3 | -0.3
O=C(C[C@@H]1CC[C@@H]2[C@H](COC[C@@H](O)CN2S(=O)(=O)c2ccccc2)O1)NCc1ccc(-c2ccccc2)cc1 | 23.9 | -8.1 | 89.2* | -6.7 | .
Cc1cc(Cn2nc(C(=O)NCC3CC3)cc2-c2ccccc2)on1 | -3.3 | -26.8* | -8.4 | 1.7 | .
CN1CCN(/N=C/c2ccc(-c3ccc([N+](=O)[O-])cc3Cl)o2)CC1 | 35.7* | -13.3 | 0.7 | -2.7 | 38.4
Cc1csc(NC(=O)CSc2sc3c(O)cc(=O)[nH]c3c2C#N)n1 | -5.9 | -0.2 | -21.4 | 79.2* | 41.3
CCCC[C@]12CCCC(=O)N1CCc1c2[nH]c2ccccc12 | 3.0 | . | 5.6 | 3.4 | .
Cc1cc2c(sc3c(C)ccc(C)c32)c(C)n1 | 4.5 | -34.8* | 18.5 | 5.8 | -6.3
Cn1c(N)c(C(=O)COC(=O)Cc2ccc(Cl)c(Cl)c2)c(=O)n(C)c1=O | -1.3 | -34.9* | -19.1 | 2.7 | -9.0
NS(=O)(=O)c1ccc(CCNC(=O)C(=O)c2c[nH]c3ccccc23)cc1 | 4.0 | -22.0* | -11.8 | 1.3 | 5.7
CCN(CC)S(=O)(=O)c1cc(NS(=O)(=O)c2cccc(Cl)c2Cl)ccc1C | 2.0 | -38.0* | -9.8 | 0.0 | 0.1
O=C(OC(c1ccccc1)c1nccc2ccccc12)c1ccccc1 (centres undefined) | -1.3 | 3.2 | -6.1 | . | -4.8
CCN(C(=O)COC(=O)c1oc2ccccc2c1C)c1c(N)n(Cc2ccccc2)c(=O)[nH]c1=O | -4.3 | 2.8 | -6.9 | 54.2* | 0.9
O=C(Nc1ccc(Cl)cc1)N1CCN(c2ccccc2)CC1 | . | . | . | . | -0.2
Cc1nn(-c2ccccc2)cc1/C=N/NC(N)=S | -0.4 | -21.0* | -15.0 | -3.6 | -1.4
C[C@@H]1CN([C@@H](C)CO)C(=O)c2cc(-c3cccc(F)c3)cnc2O[C@@H]1CN(C)Cc1ccccn1 | -2.6 | -2.8 | 8.9 | 1.1 | .
CN1[C@@H]2c3cccc(=O)n3C[C@H]1[C@H](CO)[C@H]2C(=O)NCC1CCCCC1 | -1.3 | 4.1 | 0.9 | 3.0 | .
Cc1ccc(S(=O)(=O)N2C[C@H]3O[C@H](CNS(=O)(=O)c4ccccc4C)CC[C@H]32)cc1 | -0.7 | . | -23.7 | 0.6 | .
O=C(CNc1ccc(Br)cc1)c1ccc(O)cc1 | 4.1 | -45.0* | -9.4 | 5.3 | 15.1
O=C(c1ccc(F)cc1)N1CCOC(c2nc(-c3ccc(F)cc3)no2)C1 (centres undefined) | 2.4 | -25.0* | -15.3 | -0.6 | .
Cc1cccc(S(=O)(=O)N2C[C@@H](O)COC[C@H]3O[C@H](CC(=O)NCCCN4CCOCC4)CC[C@@H]32)c1 | 1.4 | 1.2 | 19.9 | -24.6 | .
CCOC(=O)C1=C(COC(=O)c2ccc([N+](=O)[O-])o2)NC(=O)NC1C (centres undefined) | 1.4 | -11.8 | -11.3 | 42.8* | 28.1
Oc1ccc(CN2CCC(Cc3ccccc3)CC2)c2cccnc12 | 76.1* | -56.5 | -1.7 | -5.7 | -1.1
CC=Cc1ccc2n(c1=O)C[C@H]1[C@H](CO)[C@@H](C(=O)N3CCc4ccccc4C3)N(C(=O)COC)[C@@H]21 (mixture of isomers) | -2.6 | 1.9 | -4.6 | . | .
COc1ccc(C(=O)N(c2ccccc2)c2nccc3ccccc23)cc1OC | -0.4 | -18.5* | -9.4 | -1.5 | .
O=C(NCCCN1CCOCC1)c1ccc2nc(-c3ccc(F)cc3)c(-c3ccc(F)cc3)nc2c1 | . | . | . | . | 3.6
O=C(C[C@@H]1C=C[C@@H](NC(=O)C2CCOCC2)[C@H](CO)O1)NCc1ccccc1Cl | -6.6 | 2.3 | 5.3 | 3.8 | .
CCCNC(=O)C[C@@H]1CC[C@H]2[C@@H](COC[C@@H](O)CN2Cc2ccc(Cl)c(Cl)c2)O1 | 1.1 | -5.8 | 9.1 | -0.9 | .
O=C(O)CC1NC(=S)N(c2ccccc2)C1=O (centres undefined) | . | . | . | . | 2.1
